Rows were chosen to be rich in hits. Some 3.4% of all compounds tested hit in one or more screens of this group.
PAFAH2 FP inh = PAFAH2 (human) inhibition; recombinant PAFAH2, FP-rhodamine activity probe, fluorescence polarization; 340,000 compounds, 0.99% hits; inhibition, % at 3.39 µM; Q99487; AID 492956;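 active = inhibition above the mean over all tested compounds plus 3 SD, cut at about 30% in these data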;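 also: inhibitors block probe labeling of enzyme so polarization drops; 0% = enzyme with DMSO and 100% = wells lacking PAFAH2 protein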
PP1 inh = blocks human PP1-alpha phosphatase, a PP5 counter-screen; AID 2235; 320,000 compounds, 0.9% hits; inhibition, % at 6.7 µM; purified PP1alpha, OMFP fluorescence; P62136;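 active = inhibition above the mean inhibition of all tested compounds plus 3 SD, computed separately for each screening campaign, cut at about 15% in these data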
Target sequence (P62136 whole entry, looked up): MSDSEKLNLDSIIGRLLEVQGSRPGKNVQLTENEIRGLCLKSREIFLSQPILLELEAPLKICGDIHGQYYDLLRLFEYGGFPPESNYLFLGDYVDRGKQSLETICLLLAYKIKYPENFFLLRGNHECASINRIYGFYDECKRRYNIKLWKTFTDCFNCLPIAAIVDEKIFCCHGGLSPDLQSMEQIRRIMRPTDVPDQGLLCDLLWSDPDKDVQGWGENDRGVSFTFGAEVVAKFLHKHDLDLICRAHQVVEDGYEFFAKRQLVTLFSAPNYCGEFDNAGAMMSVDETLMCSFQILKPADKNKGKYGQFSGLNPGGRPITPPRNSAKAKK
PP5 primary = blocks human protein phosphatase 5 activity. purified PP5c, OMFP substrate fluorescence. inhibition, % at 6.7 µM. 320,000 compounds, 0.18% hits. AID 1987;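 active = inhibition above the campaign's mean inhibition across all tested compounds plus 3 SD, cut at about 9.5% in these data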;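 also: 0% = DMSO only and 100% = 100 µM cantharidin control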
pPAFAH inh = pPAFAH (human) enzyme inhibition; Q13093; recombinant pPAFAH, FP-rhodamine probe fluorescence polarization; inhibition, % at 3.39 µM; 330,000 compounds, 1.5% hits; AID 463082;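 active = inhibition above the mean inhibition across the screen plus 3 SD, cut at about 25% in these data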;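 also: inhibitors block binding of the rhodamine activity-based probe so polarization drops; 0% = enzyme with DMSO and 100% = wells lacking pPAFAH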
PAFAH1B2 inh = inhibitors of human PAFAH1B2; P68402; recombinant PAFAH1B2, FP-rhodamine activity probe, fluorescence polarization; inhibition, % at 3.39 µM; 340,000 compounds, 1.2% hits; AID 492953;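 active = inhibition above the mean of all tested compounds plus 3 SD, cut at about 24% in these data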;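 also: 0% = enzyme with DMSO and 100% = wells lacking PAFAH1B2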
Target sequence (P68402 whole entry, looked up): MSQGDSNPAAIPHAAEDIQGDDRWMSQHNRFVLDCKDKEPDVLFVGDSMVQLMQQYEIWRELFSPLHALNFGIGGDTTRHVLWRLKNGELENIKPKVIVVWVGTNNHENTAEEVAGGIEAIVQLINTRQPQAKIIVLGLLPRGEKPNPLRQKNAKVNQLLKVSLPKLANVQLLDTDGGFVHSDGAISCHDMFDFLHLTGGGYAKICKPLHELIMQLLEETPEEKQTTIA
PAFAH1B3 inh = PAFAH1B3 (human) inhibition; Q15102; inhibition, % at 3.39 µM; recombinant PAFAH1B3, FP-rhodamine probe, fluorescence polarization; 340,000 compounds, 0.28% hits;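 active = inhibition above the screen-wide average of all tested compounds plus 3 SD, cut at about 25% in these data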;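 also: 0% = enzyme with DMSO only and 100% = wells lacking PAFAH1B3 protein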
pPAFAH confirm = confirmation of human plasma PAF acetylhydrolase (pPAFAH) inhibitors; shares compounds with pPAFAH inh; recombinant pPAFAH, FP-Rh probe fluorescence polarization; inhibition, % at 3.39 µM; 2,300 compounds, 72% hits; AID 463230;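 active = mean inhibition of the triplicate above the hit cutoff set for the earlier primary screen, cut at about 25% in these data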;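 also: 0% = enzyme with DMSO and 100% = wells lacking pPAFAH enzyme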
Starred values were filed as active, the others as inactive; x = no result given.

SMILES	PAFAH2 FP inh	PP1 inh	PP5 primary	pPAFAH inh	PAFAH1B2 inh	PAFAH1B3 inh	pPAFAH confirm
O=C(CCN1C(=O)/C(=C/c2ccccc2Cl)SC1=S)Nc1ccccn1	3	12	1	8	2	0	x
COc1cc(/C=N/Nc2nc3ccccc3s2)cc([N+](=O)[O-])c1O	24	5	0	43*	14	9	47*
CC(=O)Nc1ccc(S(=O)(=O)NC(CC(=O)NCCCN2CCOCC2)C(C)C)cc1 (stereo not drawn)	-1	-2	1	-2	5	0	x
N#C/C(=C\c1cc(O)c(O)c(O)c1)C(N)=O	12	1	0	42*	8	15	11
CCOc1ccc2cc(C#N)c(SCC(=O)N3CCOCC3)nc2c1	1	-4	1	82*	0	7	6
O=C(NCc1cccnc1)c1ccc(-c2ccccc2[N+](=O)[O-])o1	-7	-4	0	56*	-5	11	3
COc1ccc(/C=C2/SC(=S)N(CC(=O)O)C2=O)cc1OCc1ccc(Cl)cc1	-2	6	3	-2	12	2	x
COc1ccc2oc(C(=O)OCC(=O)N(Cc3ccccc3)C(C)C)c(C)c2c1	2	-3	1	6	3	7	x
Cc1cc(C)cc(C(=O)NCC(=O)OCc2c(C)noc2C)c1	6	-5	0	37*	7	1	5
O=C(CCCSc1ccccc1)Nc1nc(-c2ccco2)c(-c2ccco2)s1	6	9	2	56*	-2	3	23
O=C(NCCN1CCC(Cc2ccccc2)CC1)C1CCCN(S(=O)(=O)c2cnc[nH]2)C1 (stereo not drawn)	-1	-2	4	1	10	3	x
O=C(COC(=O)C12CC3CC(CC(C3)C1)C2)NCc1ccccc1	29	x	x	3	6	7	x
O=C1NN(c2ccc(Br)cc2)C(=O)/C1=C\c1ccc(O)cc1O	24	0	1	37*	15	6	25*
CCOC(=O)c1c(NC(=O)/C=C/C(=O)O)sc(C)c1-c1ccc(Cl)cc1	-3	2	-1	44*	2	2	40*
COc1ccccc1CCNC(=O)CSc1nc(=O)[nH]c2c1CCC2	2	-7	-2	0	0	3	x
O=[N+]([O-])c1ccc(Cl)c2c1C1C=CCC1C(c1ccccn1)N2 (stereo not drawn)	27	7	3	37*	9	25	7
O=S(=O)(c1ccc(NC(=S)N/N=C/c2ccc(O)c(O)c2)cc1)N1CCOCC1	5	-2	1	65*	6	12	61*
COc1ccccc1C(=O)NC1CCCc2ccccc21 (stereo not drawn)	-2	0	1	0	0	1	x
CCN(CC)c1ccc(/C=C2/C(=O)N(c3ccc([N+](=O)[O-])cc3)N=C2N2CCOCC2)cc1	x	-1	2	2	x	x	x
CCOC(=O)c1ccc(N2C(=O)CC(Sc3ncccn3)C2=O)cc1 (stereo not drawn)	-3	-2	-1	40*	0	6	5
O=C(Oc1ccc(-c2ccccc2)cc1)N1CCOCC1	32*	2	5	94*	5	-2	98*
CC1Oc2cc3oc4c(O)c(O)ccc4c(=O)c3c(O)c2C1(C)C (stereo not drawn)	32*	-2	6	75*	11	8	83*
C[C@H]1COC2=C1C(=O)C(=O)c1c2ccc2c1CCCC2(C)C	41*	3	6	80*	18	28*	74*
COC(=O)COc1ccc(C2Nc3c(Cl)ccc(C(=O)O)c3C3C=CCC32)cc1 (stereo not drawn)	28	0	-1	36*	3	6	11
Nc1ccc(C(=O)N/N=C\c2cc(N=Nc3cccc4ccccc34)ccc2O)cc1	6	7	4	77*	17	12	53*
SMILES	PAFAH2 FP inh	PP1 inh	PP5 primary	pPAFAH inh	PAFAH1B2 inh	PAFAH1B3 inh	pPAFAH confirm
CN(C)c1ccc(N/C=C/C(=O)c2ccccc2)cc1	3	3	5	39*	4	-4	6
CCNC(=S)NNC(=O)c1cc(-c2cccc(OC)c2)nc2ccccc12	-5	5	7	19	17	-5	x
O=C1CC(N(O)c2ccccc2)C(=O)N1c1cc(Cl)cc(Cl)c1 (stereo not drawn)	-4	1	3	51*	7	6	8
CC1=C(C(=O)N2CCOCC2)C(c2cccc(C)c2)NC(=S)N1 (stereo not drawn)	-1	1	1	-3	3	10	x
COc1ccccc1NC(=O)c1cc2cc(Br)ccc2cc1O	0	3	5	42*	14	29*	45*
O=C1NC(=S)/C(=C\c2ccc(-c3ccccc3Cl)o2)S1	41*	12	2	70*	9	24	79*
Cc1nc(-c2cccc(S(=O)(=O)N3CCOCC3)c2)cs1	0	-2	2	2	6	4	x
NC(=O)COC(=O)c1cccc(S(=O)(=O)N2CCN(c3ccccc3)CC2)c1	1	-4	1	2	8	7	x
CN1CCN(c2ncc(CN3C(=O)c4ccccc4C3=O)s2)CC1	0	-4	-3	-1	1	4	x
COc1ccc(NC(=O)/C=C/c2ccccc2)cn1	1	-3	-1	-2	-1	5	x
COc1ccccc1-c1nnc2sc(-c3ccc(N(C)C)cc3)nn12	3	1	3	12	-3	6	x
CCCCC/C=C\C/C=C\C/C=C\CCCCC(=O)O	10	-13	5	38*	-1	4	17
CC(C)=CCc1c2c(c(O)c3c(=O)c4c(oc13)-c1cc(O)c(O)cc1OC4C=C(C)C)C=CC(C)(C)O2 (stereo not drawn)	x	-6	0	37*	x	x	52*
CN(CCO)c1ccc(C=NNc2ccc([N+](=O)[O-])cc2S(=O)(=O)Nc2ccccc2C(=O)O)cc1	x	x	x	49*	x	x	55*
Nc1nc(Cl)cc(Oc2ccc([N+](=O)[O-])cc2)n1	-9	6	1	9	1	7	x
O=C(Cn1cnc([N+](=O)[O-])n1)c1ccc(O)c(O)c1	2	-2	0	56*	2	12	20
C=CCn1c(N/N=C/c2ccc(O)cc2)nc2ccccc2c1=O	4	-1	3	35*	5	1	9
COc1ccc(CNS(=O)(=O)c2ccc3c(c2)N(C(C)=O)CCO3)cc1	-7	-5	0	6	10	4	x
